Holding throughout (assay): NCI-60 one-dose screen, 48 h (100 = growth as untreated, 0 = no growth, -100 = all killed)
What all share (details): 10 µM unless noted

The subject of assay [1] is NCI-H23 lung.
The test system of assay [2] is NCI-H226 lung.
For assay [3], the system named is NCI-H322M lung.
The subject of assay [4] is HOP-62 NSCLC.
The test system of assay [5] is NCI-H460 lung.
The subject of assay [6] is HOP-92 NSCLC.
The subject of assay [7] is NCI-H522 lung.
Assay [8] relates to A549/ATCC NSCLC.
Assay [9] relates to 786-0 renal.
In assay [10] the test system is COLO 205 colon.

Values joined by “and” are separate entries in the source; they are usually repeats but may differ in a detail not shown here. Equal values may be shown once. This is part of a sample that, as a whole, favours compounds with a hit. Of some 83,000 tested, about 20% had one in any assay.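 The endpoint reported here, percent growth, reads 100 for growth as untreated, 0 for no net growth and -100 for all cells dead.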 Active and inactive are the calls of the source. How the source made its calls: active means growth percent below 10; inactive means the rest.

Take `O=C(O)c1c2c(nc3ccccc13)Cc1ccccc1-2`: the growth in assay [1] was 96.7% (inactive) and 95.7% (inactive); in assay [2], 115% (inactive) and 95% (inactive); in [3], 119% (inactive) and 87.4% (inactive); in assay [4], 118% (inactive) and 88.9% (inactive); in [5], 105% (inactive) and 102% (inactive); in assay [6] it was 92.3% (inactive) and 96.5% (inactive). The growth in assay [7] was 113% (inactive) and 104% (inactive); in assay [8] it was 97.9% (inactive) and 107% (inactive); in assay [9], 108% (inactive) and 101% (inactive); in assay [10], 109% (inactive) and 107% (inactive).
As for `CCOC(=O)C(N)Cc1cc(I)c(O)c(I)c1` (centres undefined), the growth was 99.5% (inactive) and 102% (inactive) in assay [1]; 91.6% (inactive) and 96.6% (inactive) in assay [2]; 113% (inactive) and 106% (inactive) in assay [3]; 106% (inactive) and 113% (inactive) in [4]; 109% (inactive) and 115% (inactive) in assay [5]; 102% (inactive) and -3.49% (active) in [6]. For the same compound, the growth was 108% (inactive) and 90.7% (inactive) in [7]; 107% (inactive) and 101% (inactive) in assay [8]; 99.7% (inactive) and 105% (inactive) in assay [9]; 108% (inactive) and 110% (inactive) in assay [10].
With `C#CCOC(=O)C(N)CS` (centres undefined), the growth is 109% (inactive) in assay [1]; 99.9% (inactive) in assay [2]; 97.6% (inactive) in assay [3]; 93.2% (inactive) in assay [4]; 103% (inactive) in assay [5]; 93.9% (inactive) in assay [6]. The values for the growth in assay [7], in assay [8] and in assay [9] were 111% (inactive), 118% (inactive) and 106% (inactive), respectively.
Take `COc1ccc(CCO)cc1`: the growth was 110% (inactive) in assay [1]; 92.8% (inactive) in assay [2]; 99% (inactive) in assay [3]; 96.2% (inactive) in assay [4]; 108% (inactive) in [5]; 86.4% (inactive) in assay [6]. For the same compound, the growth in [7] is 88.6% (inactive); in assay [8], 92.9% (inactive); in [9], 99.3% (inactive); in assay [10], 96.3% (inactive).
With `C/C=C/C(=O)OCCCCCCCCCCCC`, the growth in assay [1] is 105% (inactive); in assay [2], 87.3% (inactive); in assay [3], 114% (inactive); in assay [4] it was 102% (inactive); in [5], 108% (inactive); in assay [6], 96.5% (inactive). For the same compound, the growth was 96.3% (inactive) in [7], 84.2% (inactive) in assay [8], 95% (inactive) in assay [9] and 105% (inactive) in assay [10].
`CC(=O)Nc1ccc2oc(=O)ccc2c1`: the growth in assay [1] was 101% (inactive); in [2] it was 96.5% (inactive); in [3], 101% (inactive); in [4] it was 96.7% (inactive); in [5], 109% (inactive); in assay [6] it was 95% (inactive). The growth in [7] was 93.3% (inactive); in [8], 102% (inactive); in assay [9], 81.6% (inactive).
For `O=C1c2cccnc2-c2ncccc21`, the growth in assay [1] was 105% [100 µM] (inactive); in [2] it was 90% [100 µM] (inactive); in [3], 101% [100 µM] (inactive); in [4], 96.9% [100 µM] (inactive); in [5] it was 111% [100 µM] (inactive); in assay [6], 96.7% [100 µM] (inactive). Besides, the figures for the growth in assay [7], in assay [8] and in assay [9] were 104% [100 µM] (inactive), 97.7% [100 µM] (inactive) and 93.1% [100 µM] (inactive), respectively.
Regarding `Cc1ccc(C(=O)c2ccc(C)cc2)cc1`, the growth was 95.9% (inactive) and 98.3% (inactive) in assay [1]; 92.4% (inactive) and 94.6% (inactive) in [2]; 97.2% (inactive) and 94.3% (inactive) in [3]; 92.5% (inactive) and 98.4% (inactive) in assay [4]; 101% (inactive) and 105% (inactive) in [5]; 59.2% (inactive) and 73.7% (inactive) in assay [6]. Besides, the growth is 89.3% (inactive) and 93.6% (inactive) in [7]; 87.9% (inactive) and 101% (inactive) in assay [8]; 90.7% (inactive) and 99.6% (inactive) in assay [9]; 99.7% (inactive) in assay [10].
For `CC1CCC(=O)N1c1ccc(N)cc1` (centres undefined), the growth in assay [1] was 103% (inactive); in assay [2], 100% (inactive); in [3], 96.4% (inactive); in [4], 86.3% (inactive); in assay [5], 106% (inactive); in assay [6], 107% (inactive). Besides, the growth is 85.2% (inactive) in assay [7], 89.1% (inactive) in assay [8], 106% (inactive) in assay [9] and 104% (inactive) in assay [10].
In the case of `CC(C)(C(=O)c1cccnc1)c1cccnc1`, the growth in assay [1] was 107% (inactive) and 133% (inactive); in assay [2], 96.6% (inactive) and 89.7% (inactive); in assay [3], 92% (inactive) and 103% (inactive); in assay [4], 109% (inactive) and 103% (inactive); in assay [5], 103% (inactive) and 101% (inactive); in assay [6], 89.3% (inactive). Besides, the growth in [7] is 93.5% (inactive) and 100% (inactive); in [8] it was 86.5% (inactive) and 108% (inactive); in assay [9], 103% (inactive) and 99.5% (inactive).
Consider `O=C(O)C(Cc1ccc(OS(=O)(=O)Cc2ccccc2)cc1)NS(=O)(=O)Cc1ccccc1` (centres undefined), for which the growth in assay [1] was 105% (inactive) and 112% (inactive); in assay [2], 108% (inactive) and 109% (inactive); in assay [3], 119% (inactive) and 127% (inactive); in assay [4] it was 105% (inactive) and 118% (inactive); in [5], 106% (inactive) and 119% (inactive); in assay [6], 135% (inactive) and 102% (inactive). The growth was 96.6% (inactive) in assay [7]; 101% (inactive) and 105% (inactive) in [8]; 98.9% (inactive) and 114% (inactive) in assay [9].
Turning to `COC(=O)c1cc(C(=O)OC)cc([N+](=O)[O-])c1`, the growth in assay [1] was 105% (inactive); in assay [2], 108% (inactive); in assay [3] it was 117% (inactive); in [4] it was 94.8% (inactive); in assay [5] it was 113% (inactive); in assay [6], 105% (inactive). Besides, the growth is 90.6% (inactive) in [7], 87.7% (inactive) in assay [8] and 92.9% (inactive) in [9].

The values are drawn from PubChem BioAssay (NCI).
